# Many of the other results were omitted from the sample, so hits are more common in it than they were.
# ST2 inh: inhibitors of human ST2 (IL1RL1) binding to IL-33; Q01638; AlphaLISA ST2-Fc/biotin-IL-33 interaction, 1 h; inhibition, % for hits at 17 µM; hit rate 2.3% among 78,000; AID 1259354; in the data active means inhibition above about 30%
# Target sequence (Q01638 whole entry, looked up): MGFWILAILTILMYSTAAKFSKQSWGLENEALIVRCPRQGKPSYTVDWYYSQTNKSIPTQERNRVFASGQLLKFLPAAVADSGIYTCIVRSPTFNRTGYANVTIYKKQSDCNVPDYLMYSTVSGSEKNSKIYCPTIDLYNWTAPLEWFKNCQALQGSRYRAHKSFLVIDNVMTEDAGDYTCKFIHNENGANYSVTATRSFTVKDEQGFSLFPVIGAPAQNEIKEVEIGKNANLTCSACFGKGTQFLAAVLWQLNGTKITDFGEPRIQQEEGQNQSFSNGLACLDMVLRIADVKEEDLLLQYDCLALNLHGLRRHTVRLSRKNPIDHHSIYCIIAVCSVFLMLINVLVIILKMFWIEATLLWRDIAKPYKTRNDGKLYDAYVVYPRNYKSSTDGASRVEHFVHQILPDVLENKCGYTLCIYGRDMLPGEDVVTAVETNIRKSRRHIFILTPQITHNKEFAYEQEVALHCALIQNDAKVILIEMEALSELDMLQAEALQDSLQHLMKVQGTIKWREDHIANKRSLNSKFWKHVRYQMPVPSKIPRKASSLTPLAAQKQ
# Starred values were filed as active, the others as inactive; i = inactive.
SMILES,ST2 inh
Cc1ccc(O)c(CCc2ccc(O)c(S(=O)(=O)O)c2)n1,i
Cc1ccc(N2CC(NC(=O)c3ccccc3Br)CC2=O)cc1C (stereo not drawn),i
O=[N+]([O-])c1ccccc1OCC(O)CN1CCN(c2ccccc2F)CC1 (stereo not drawn),i
O=[N+]([O-])c1cccc(C2NCCc3c2[nH]c2ccccc32)c1 (stereo not drawn),i
CCC(=O)OCCNc1cc(C)c2noc3c2c1C(=O)c1ccccc1-3,33%*
CC(CCc1ccccc1)NC(=O)CSc1nc(-c2ccc3c(c2)OCO3)nc2cc(=O)[nH]n12 (stereo not drawn),i
Cc1ccc(C(=O)c2ccc(Cl)cc2)cc1[N+](=O)[O-],42%*
COc1ccc(-c2ccc(/C=C3/C(=O)NN(c4ccc(C)c(Cl)c4)C3=O)o2)c([N+](=O)[O-])c1,41%*
COc1ccc(C(=O)Nc2cccc(NC(=O)c3ccccc3Cl)c2)cc1Br,59%*
COc1cccc(-c2ccc(C(=O)N3CCC(N4CCCC4=O)CC3)o2)c1,i
COc1cc(-c2ncnn2-c2cccc(Cl)c2C)cc(OC)c1OC,33%*
O=C(NC1CC(=O)N(CCc2ccccc2)C1)c1cc2ccccc2o1 (stereo not drawn),i
COCCCNC(=O)c1cc2cc3cc(OC)ccc3nc2s1,i
Cc1cccc(-c2nnc(-c3nc(NCc4ccccc4C)c4ccccc4n3)o2)c1,i
CCn1cnc2cc(NCc3ccc(C)cc3)ccc21,i
C=CCn1cc(C(=O)NCCC(C)C)c(=O)c2cc(S(=O)(=O)N3CCCCCC3)ccc21,i
O=C(CCc1ccccc1)Nc1c[nH]c(=O)[nH]c1=O,i
O=C1c2cccnc2C(Nc2ccc(F)cc2F)N1Cc1ccccc1 (stereo not drawn),i
Cc1ccc(C(=O)Nc2ncc(S(=O)(=O)c3ccc([N+](=O)[O-])cc3)s2)cc1C,i
O=C1CN(C(=O)c2nn(Cc3ccccc3)c3c2CN(C(=O)CCc2cccs2)CC3)CCN1,i
NS(=O)(=O)CCCC(=O)N1CCOC(C(F)(F)F)C1 (stereo not drawn),i
O=c1cc[nH]c2ccc([N+](=O)[O-])cc12,i
O=[N+]([O-])c1ccc(C(=Nc2ccccc2)NO)cc1,i
Cn1c(=O)c2c(-c3ccccc3)n(N)cc2n(C)c1=O,i
COC(=O)C1=C(NC(=O)c2ccc(Cl)cc2)CCS1,i
SMILES,ST2 inh
COc1ccc(N2CCN(Cc3ccc4nonc4c3)C(C)C2)cc1 (stereo not drawn),31%*
CC1(C(=O)NC2CCCCCCC2)CCC(=O)N1Cc1ccc(F)cc1Cl (stereo not drawn),i
FC(F)(F)c1ccc(N2CCN(Cc3ccccc3)CC2)nc1,i
COc1cc(C=Nc2c(-c3ccco3)nc3ccc(Cl)cn23)ccc1O,43%*
CCOc1ccc(NC(=O)C(c2ccccc2)c2ccccc2)cc1,i
O=C(c1nc(N2CCCC2)nc2c1CCCC2)N1CCN(Cc2ccc3c(c2)OCO3)CC1,32%*
COc1cc2c(cc1OC)C(COc1ccc3c(C)cc(=O)oc3c1)N(C(=O)C1CCCC1)CC2 (stereo not drawn),i
COCCOC(=O)C1=C(C)N(Cc2ccccc2)C(=O)NC1c1ccccc1 (stereo not drawn),i
CCCc1cc2c(=O)c(-c3cc4ccccc4o3)coc2cc1OC,i
CC(C)Oc1cccc(C(=O)Nc2ccc(-c3nc4ncccc4o3)cc2)c1,32%*
CCCc1cn(CC2CCCN(C(=O)NC3CCCCCC3)C2)nn1 (stereo not drawn),i
O=C1C(=Cc2cccn2-c2ccc(Cl)cc2)C(=O)c2ccccc21,i
COCCNC(=O)CSc1nc(-c2ccc(SC)cc2)[nH]c1-c1ccc(F)cc1,i
Cc1ccc(NC(=O)c2cc3cc(Br)ccc3oc2=O)cc1C,i
Cc1ccc(-c2nccn2CC2CC2)c(F)c1,i
COc1ccccc1NC(=O)c1ccc(F)cc1,i
COC1=C(OC)C(=O)c2ccccc2C1=O,i
Cc1ccc(CCC(=O)N2CCC(Cn3cc(CO)nn3)CC2)cc1C,i
Cc1ccc2c(N)c(C(=O)c3ccc(Cl)cc3)sc2n1,i
CCOC(=O)C1CCCN(C(=O)c2cn(C)c(=O)c3cc(OC)c(OC)cc23)C1 (stereo not drawn),35%*
COc1ccc(N=c2scc(-c3ccc4c(c3)OCCO4)n2CCO)cc1,32%*
Cc1cc(CN(C)C(=O)CC23CC4CC(CC(C4)C2)C3)ccn1,i
O=C1CC(=O)N(c2cc(Cl)cc(Cl)c2)N1,i
O=C(c1cccn2c(=O)c3c4c(sc3nc12)CCCC4)N1CCN(c2ccc(F)cc2)CC1,i
COc1ccc(C2C(C#N)=C(N)Oc3n[nH]c(-c4ccc5ccccc5c4)c32)cc1OC (stereo not drawn),i
O=C(COc1ccccc1)Nc1ccc(Cl)cc1,i
CN(Cc1cnccn1)C(=O)CC1C(=O)NCCN1Cc1ccc(F)cc1Cl (stereo not drawn),i

# Assay outcomes as filed in PubChem BioAssay.
